# HCMV inh – human cytomegalovirus inhibition. HFF cells, HCMV-luciferase reporter, 72 h; hits give low values. activity change, negative = inhibition, % at 57.5 µM. 4.5% of 410,000 active. AID 1259415; in the data active means activity change below about -60%; inconclusive means no clear call, values can overlap the other calls; inactive means above about -39%; further: on the % scale 0 is the no-effect control and ±100 the full control effect
#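 HFF cells seeded 16 h at 37C, treated with compounds, infected with luciferase-reporter HCMV at MOI 1 PFU/cell; luciferase read at 72 h post infection, normalized to buffer-only and Salinomycin controls.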
# Pf growth 48h – inhibits P. falciparum growth in the first generation, 48 h; 5.9% of 310,000 active; AID 504832; Potency, µM (doses to about 28.7 µM), without a hit: top-dose activity change, negative = inhibition, actives largely listed as inhibitors; P. falciparum luciferase growth in erythrocytes, 48 h; further: potency means the concentration at half of the fitted maximal effect; on the % scale 0 is the no-effect control and ±100 the full control effect
#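 Read-out is firefly luciferase luminescence from an integrated reporter in P. falciparum, so falling signal marks reduced parasite growth. Infected erythrocytes were at 2% hematocrit and 0.1% parasitemia (final) in Albumax-supplemented RPMI 1640.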
# Shiga inhibitor – blocks Shiga toxin action in Vero cells. Vero cells, Shiga toxin protein synthesis inhibition reporter. inhibition, % at 38.7 µM. 9.2% of 290,000 active; in the data active means inhibition mostly above about 28%, no sharp cut-off; inactive means mostly below about 43%; further: 0% is about no effect
# Pf growth 96h – P. falciparum growth inhibition at 96 hour, primary screen for plastid delayed-death inhibitors; P. falciparum luciferase reporter growth, 96 h; 6.9% of 320,000 active; Potency, µM (doses to about 28.7 µM), without a hit: top-dose activity change, negative = inhibition, usual class: inhibitors; further: potency means the concentration at half of the fitted maximal effect; on the % scale 0 is the no-effect control and ±100 the full control effect
#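 96 h incubation, 37 C, 5% CO2, of luciferase-reporter P. falciparum-infected RBCs (2% hematocrit, 0.05% parasitemia final) with test compounds; endpoint luminescence.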
# CHX counter – counter-screen for Shiga toxin inhibitors: cycloheximide protein synthesis inhibition; cell reporter, cycloheximide protein synthesis inhibition counterscreen; AID 2314; 12% of 300,000 active; max response, %; in the data active means max response mostly above about 13%, no sharp cut-off; inactive means mostly below about 14%; further: read at 38.3 µM for the half of the compounds with a filed dose; 0% is about no effect
# Starred values were filed as active, the others as inactive; ? = inconclusive; · = not tested or not shown; + = active, no number; ! = not confirmed by another sample; [ ] = remark or other dose. An excerpt weighted towards active compounds, which were near 20% of everything screened. Unless noted, the call rests on the fitted dose curve; in most records, active means well fitted inhibition curve with a large enough effect; inconclusive means small, poorly fitted or top-dose-only effect, or another doubt; inactive means no such curve, though single readings can be large or run the other way.
SMILES,HCMV inh,Pf growth 48h,Shiga inhibitor,Pf growth 96h,CHX counter
O=C(COC(=O)COc1ccccc1Cc1ccccc1)Nc1cccnc1Cl,-15,9%,6,28%,-4
CCc1cccc(CC)c1NC1=NS(=O)(=O)c2ccccc21,12,·,·,·,·
CCCCSCCCNC(=O)c1cc(-c2cccnc2)nc2ccc(S(=O)(=O)N3CCC(C)CC3)cc12,20,·,·,·,·
Cc1cccc(N2CCN(C(=O)c3ccc4c(c3)N(Cc3ccccc3F)C(=O)c3ccccc3S4=O)CC2C)c1 (stereo unspecified),-64*,·,·,·,·
CCOc1ccc(C2=C(C(C)=O)Sc3nnc(C)n3N2C(C)=O)cc1,-11,·,45,·,20*
Nc1c(N(CCC2=CCCCC2)C(=O)COc2ccc(F)cc2Cl)c(=O)[nH]c(=O)n1Cc1ccccc1,-98*,·,·,·,·
O=c1oc2c(O)cccc2cc1-c1nc2ccccc2[nH]1,202,183%,69*,-11%,47*
O=c1n(Cc2ccccc2)nc2n1-c1ccccc1SC2,36,?,49*,8%,28*
CCOc1cc(/C=N/NC(=O)C(C)Sc2ccccc2)ccc1O (stereo unspecified),15,1%,-9,47%,1
CCn1ccc2cc(S(=O)(=O)N3CCCN(C(=O)Nc4cccc(SC)c4)CC3)ccc21,-10,·,·,·,·
COc1ccc2c(c1)[C@@H](NC(=O)OCc1ccccc1)[C@H](C)[C@@H](c1ccccc1)N2,13,·,·,·,·
O=C(c1ccc2nc(N3CCCCC3)sc2c1)N1CCN(c2ccccn2)CC1,19,0%,11,-85%,23*
COc1ccc(S(=O)(=O)c2c(O)c3ccc(C(=O)Nc4ccccc4)cc3[nH]c2=O)cc1,-33,25%,-3,?,-4
COc1ccccc1OCC(=O)NCCS(=O)(=O)N1CCN(c2ccccc2OC)CC1,6,·,·,·,·
Cc1cc(C(=O)CSc2nc3ccccc3[nH]2)c(C)n1Cc1ccco1,-85*,57%,78*,0%,84*
COc1ccccc1C1c2[nH]c3ccccc3c2CCN1Cc1cnc(C)s1 (stereo unspecified),?,?,-29,?,-2
Cc1nn(C)c2c1c(C(F)(F)F)cc(=O)n2CC(=O)N1CCC(C)CC1,-2,·,·,·,·
CC1=C(C(=O)OCC(C)C)C23C(=O)c4ccccc4C2(O1)OC(N)=C3C#N (stereo unspecified),-29,?,8,10%,-3
CCOC(=O)C1=C(C)NC(C)=C(C(=O)OCC)C1c1cccc([N+](=O)[O-])c1,12,·,·,·,·
COc1ccc(/C=C(/NC(=O)c2ccco2)C(=O)N2CCCCCC2)cc1OC,-18,3%,-6,12µM*,2
O=C(CSc1ccccc1)NN1C(=O)c2ccccc2C1=O,19,1%,-5,9.3µM*,-2
C/C(CC(=O)N1CCN(C=O)CC1)=N\NC(=O)c1ccc([N+](=O)[O-])cc1,-34,-26%,64,104%,20*
O=C(CN1CCC(C(=O)c2ccc3c(c2)OCCO3)CC1)NCc1ccccc1,-10,2%,-6,-7%,-1
C[C@H]1C=CC(=O)O[C@H]1c1ccccc1,-77*,·,16,·,-3
COc1ccc(OC)c(-c2cc(C(=O)NC(C)c3ccccc3)no2)c1 (stereo unspecified),26,·,·,·,·
SMILES,HCMV inh,Pf growth 48h,Shiga inhibitor,Pf growth 96h,CHX counter
O=C(CSc1cccc2cccnc12)Nc1ccc(S(=O)(=O)N2CCOCC2)cc1,-37,12µM*,25,-9%,14
COc1ccc(C(C(=O)NC(C)(C)C)N(C(=O)CNC(=O)c2cccs2)c2ccc(C(C)C)cc2)cc1OC (stereo unspecified),23,12µM*,17,8.3µM*,-4
NC(=O)C1CCN(C(=O)c2ccc3nc(N4CCCCC4)sc3c2)CC1,3,7%,71*,98%,35*
O=C(COC(=O)c1ccco1)NCc1ccc(Cl)cc1Cl,2,·,·,·,·
O=C(c1cc([N+](=O)[O-])ccc1N1CCOCC1)N1CCN(S(=O)(=O)c2cc(Cl)ccc2Cl)CC1,4,10µM*,·,?,·
CO/C(N)=C(\C#N)N=Cc1ccccc1Cl,-7,98%,49,101%,21*
CCN(CC)C(=O)c1cccc(-c2csc(C(C)(NC(C)=O)c3ccc(OC)cc3)n2)c1 (stereo unspecified),47,·,·,·,·
COc1ccc(S(=O)(=O)NCC(c2ccco2)N2CCOCC2)cc1OC (stereo unspecified),-2,·,·,·,·
Cc1nc(Nc2ccccc2)sc1-c1ccccc1,86,122%,88*,-38%,35*
CCOc1cc(NC(=S)NCCCN2CCOCC2)c(OCC)cc1NC(=O)c1cccs1,-39,0%,-19,?,-1
Cc1ccc(C(=O)c2cc([N+](=O)[O-])ccc2N2CCCCC2)cc1,-85*,?,-4,35%,-3
Cc1ccc(S(=O)(=O)N2CCOCC2)cc1C(=O)NCc1cccnc1,8,12%,11,·,-2
COc1cc(CNS(=O)(=O)c2ccc3c(c2)CC(C)N3C(C)=O)cc(OC)c1OC (stereo unspecified),-27,?,-8,5.9µM*,7
Cc1onc(-c2ccccc2)c1C(=O)/C=C/N(C)C,14,-2%,-8,21%,-1
O=P(O)(O)OP(=O)(O)O,·,3.8µM*,·,?,·
CCN1C(=O)[C@@H]2[C@@H](c3ccc(-c4ccc5c(c4)OCO5)c(OC)c3)N3CCC[C@@]3(C(=O)OC)[C@@H]2C1=O,15,?,·,?,·
COCCCn1c(SCC(=O)NC2CCCCC2)nnc1-c1ccncc1,6,8%,-15,8.3µM*,-5
CNC(=O)OC1CC2CC1[C@H]1CCCCN1C2=O (stereo partly specified),4,·,·,·,·
COc1ccc(CNC(=O)COC(=O)c2ccc3ccccc3n2)cc1,97,·,·,·,·
O=C(CSc1ccccc1)NCCc1ccccc1,27,33%,44*,?,37*
Cc1ccc(C)c(NC(=O)C(=O)NCc2ccccn2)c1,0,0%,-5,0%,1
COCCn1c(C)cc(C(=O)CSc2nc3ccccc3c(=O)[nH]2)c1C,15,10%,92*,0.29µM*,53*
COc1ccc(/C(O)=C2/C(=O)C(=O)N(Cc3cccnc3)C2c2ccco2)cc1OC (stereo unspecified),119,7%,8,46%,12
CN(c1cccc(NC(=O)c2ccc(Cl)c(S(=O)(=O)N3CCOCC3)c2)c1)S(C)(=O)=O,-28,?,-5,?,1
Cc1ccc(-c2nc3ccccc3o2)cc1NC(=O)c1ccc2c(c1)OCO2,66,156%,126*,·,50*

# Compound activity: PubChem BioAssay, National Center for Advancing Translational Sciences (NCATS)
